# Assay results reported in PubChem BioAssay (EPA / NIEHS).
# Records with an inconclusive call do not appear. Activity calls are given as the source filed them. How the source made its calls: active means hit-call score of the fitted dose curve at least 0.9, where 1 is the maximum; inconclusive means response in the unintended direction; inactive means score below 0.9.
# Molecular target: human Protein Tyrosine Phosphatase Receptor Type C (PTPRC), PTPRC (gene 5788) (UniProt P08575)
# Experiment: NVS_ENZ_hPTPRC: NovaScreen (NVS) Enzymatic Assay for human Protein Tyrosine Phosphatase Receptor Type C (PTPRC) (AID 2283212)
# Protocol: NVS_ENZ_hPTPRC is a biochemical, single-readout assay that uses extracted gene-proteins from yeast cells in a cell-free assay. Measurements were taken 1 hour after chemical dosing in a 96-well plate.NVS_ENZ_hPTPRC is one of one assay component(s) measured or calculated from the NVS_ENZ_hPTPRC assay. It is designed to make measurements of enzyme activity, a form of enzyme reporter, as detected with absorbance signals by Colorimetric technology.Data from the assay component NVS_ENZ_hPTPRC was analyzed into 1 assay endpoint. This assay endpoint, NVS_ENZ_hPTPRC, was analyzed in the positive analysis fitting direction relative to DMSO as the negative control and baseline of activity. Using a type of enzyme reporter, loss-of-signal activity can be used to understand changes in the enzymatic activity as they relate to the gene PTPRC. Furthermore, this assay endpoint can be referred to as a primary readout, because this assay has produced multiple assay endpoints where this one serves a enzymatic activity function. To generalize the intended target to other relatable targets, this assay endpoint is annotated to the phosphatase intended target family, where the subfamily is receptor tyrosine phosphatase.
# Binding assays used specific radioligands (tritiated, iodinated) with non-radioactive competitive displacement ligands in agonist or antagonist protocols (as indicated) and various reference compounds and inhibitors to titrate specific binding to receptors and transporters. Most enzyme assays (CYPs, kinases, phosphatases, proteases, HDACs) used recombinant protein and specific substrates (fluorescence mostly, some colorimetric and radioactive) and inhibitors, followed by a biochemical separation of substrate and product. All assays for the biochemical HTS were initially run in duplicate at a single concentration (10 uM for CYP450 assays and 25 uM for all others). Assay-chemical combinations meeting a pre-defined threshold (e.g., 30% inhibition and other criteria defined below) were then run in singleton concentration-response format with maximum concentration of 20 uM for CYPs and 50 uM for all others. Each assay was run with positive and negative controls, and concurrent controls on every plate. The follow-up (secondary) screen tested active chemical-pairs in concentration series, as well as a few additional assays not tested in the primary screen, some selected negative inactives, and several cases re-run in the concentration series for confirmatory purposes.
# human Protein Tyrosine Phosphatase Receptor Type C (PTPRC), PTPRC (gene 5788), sequence (P08575 whole entry, looked up): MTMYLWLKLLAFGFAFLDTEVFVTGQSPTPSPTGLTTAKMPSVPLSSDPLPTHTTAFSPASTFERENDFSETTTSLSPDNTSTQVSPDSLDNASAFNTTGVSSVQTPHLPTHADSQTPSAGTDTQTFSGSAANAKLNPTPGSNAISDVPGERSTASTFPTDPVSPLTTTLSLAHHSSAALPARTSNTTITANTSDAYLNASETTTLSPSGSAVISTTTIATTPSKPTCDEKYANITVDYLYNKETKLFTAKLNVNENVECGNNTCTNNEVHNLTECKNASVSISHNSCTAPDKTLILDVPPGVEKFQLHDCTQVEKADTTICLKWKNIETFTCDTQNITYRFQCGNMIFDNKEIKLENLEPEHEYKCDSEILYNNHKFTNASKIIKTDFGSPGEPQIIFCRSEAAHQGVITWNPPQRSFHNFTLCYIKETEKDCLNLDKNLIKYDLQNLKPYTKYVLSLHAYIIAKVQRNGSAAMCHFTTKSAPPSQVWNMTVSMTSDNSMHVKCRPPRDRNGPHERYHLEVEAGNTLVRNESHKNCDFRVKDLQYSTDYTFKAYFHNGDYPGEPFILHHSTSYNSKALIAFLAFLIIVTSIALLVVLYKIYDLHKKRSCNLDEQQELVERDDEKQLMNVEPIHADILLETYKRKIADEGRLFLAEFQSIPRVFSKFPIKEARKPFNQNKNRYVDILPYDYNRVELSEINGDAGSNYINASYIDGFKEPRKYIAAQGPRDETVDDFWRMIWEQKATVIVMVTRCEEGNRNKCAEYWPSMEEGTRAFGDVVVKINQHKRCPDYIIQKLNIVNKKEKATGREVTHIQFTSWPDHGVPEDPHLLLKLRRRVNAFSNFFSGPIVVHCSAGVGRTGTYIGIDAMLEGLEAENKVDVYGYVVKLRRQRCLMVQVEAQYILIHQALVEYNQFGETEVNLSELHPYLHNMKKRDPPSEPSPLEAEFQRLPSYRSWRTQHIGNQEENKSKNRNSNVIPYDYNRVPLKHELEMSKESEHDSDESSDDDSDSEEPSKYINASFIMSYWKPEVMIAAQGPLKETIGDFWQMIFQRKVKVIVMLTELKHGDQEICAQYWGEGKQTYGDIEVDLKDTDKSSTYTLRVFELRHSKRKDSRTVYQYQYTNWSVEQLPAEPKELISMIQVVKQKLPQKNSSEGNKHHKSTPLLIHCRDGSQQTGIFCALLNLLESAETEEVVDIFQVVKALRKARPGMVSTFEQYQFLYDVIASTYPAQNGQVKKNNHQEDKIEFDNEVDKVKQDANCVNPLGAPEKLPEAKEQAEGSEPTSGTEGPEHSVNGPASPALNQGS
SMILES,outcome,AC50
COC(=O)c1ccccc1N,inactive,
[O-][Cl+]O,inactive,
Cc1cccc(N)c1N,,15.8 µM (active)
C[C@]12C=CC3=C4CCC(=O)C=C4CC[C@H]3[C@@H]1CC[C@@H]2O,,9.63 µM (active)
Nc1ccc(Cl)cc1N,,16.2 µM (active)
CN(C)C(=O)Nc1ccc(Cl)cc1,inactive,
CC(C)(C)C(O)(CCc1ccc(Cl)cc1)Cn1cncn1 (stereo unspecified),inactive,
c1ccc(NNc2ccccc2)cc1,,18.2 µM (active)
O=[N+]([O-])c1ccc(Oc2ccc(Cl)cc2Cl)cc1,inactive,
ClCCOCCCl,inactive,
CN(C)[C@@H]1C(=O)C(C(N)=O)=C(O)[C@@]2(O)C(=O)C3=C(O)c4c(O)cccc4[C@@](C)(O)[C@H]3C[C@@H]12,,15.6 µM (active)
